Here are results for 23 compounds from PubChem BioAssay (EPA / NIEHS).

Active and inactive are the calls of the source. How the source made its calls: active means hit-call score of the fitted dose curve at least 0.9, where 1 is the maximum; inactive means score below 0.9.

This test can be described thus: ATG_CRE_CIS: Attagene CIS-FACTORIAL HepG2 Assay for human cAMP Responsive Element (CRE) binding protein 3 (AID 2282926). The conditions noted are these: HepG2 CRE cis-reporter, Attagene multiplexed mRNA; actives raise or lower the signal. In outline:
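Liver-derived HepG2, transfected with a CRE-containing reporter panel, exposed 24 h; transcript levels sized and quantified by capillary electrophoresis of labelled amplicons; signal changes either way referenced to vehicle.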
Regarding `Cc1cc(=O)n(-c2ccccc2)n1C`, the result was inactive.

Turning to `CC1(C)[C@H]2CC[C@]1(C)C(=O)C2`, the call was inactive.

As for `C=C[Si](OC(C)=O)(OC(C)=O)OC(C)=O`, the result was inactive.

As for `COC=O`, the outcome was inactive.

With `C=CC=CC=CCCCCC`, the compound was called inactive.

`Cc1ccc(N/N=c2\c(=O)cc/c(=N/Nc3ccc(S(=O)(=O)O)cc3)c2=O)c(C)c1`: the compound was called inactive.

As for `C1CN(SSN2CCOCC2)CCO1`, the result was inactive.

In the case of `O=S(=O)(O)c1cc(S(=O)(=O)O)c2ccc3c(S(=O)(=O)O)cc(S(=O)(=O)O)c4ccc1c2c43`, the compound was called inactive.

Turning to `CCC(CC)C(=O)O`, the compound was called inactive.

Consider `O=C1c2ccccc2C(=O)C1c1nc2ccccc2c(Br)c1O`, for which the compound was classed as inactive.

`NNC(=O)c1cccc(C(=O)NN)c1`: the compound was classed as inactive.

Take `CC(=O)Nc1ccc2c(c1)Cc1cc(NC(C)=O)ccc1-2`: the call was inactive.

Consider `CCOC(=O)c1ccc(N(C)C)cc1`, for which the compound was classed as inactive.

Consider `C=C(C)[C@@H]1CCC2=CCC[C@@H](C)[C@]2(C)C1`, for which the outcome was inactive.

In the case of `CCCNC(=O)NS(=O)(=O)c1ccc(Cl)cc1`, the result was inactive.

Turning to `COCc1c(C(C)C)nc(C(C)C)c(/C=C/[C@@H](O)C[C@@H](O)CC(=O)O)c1-c1ccc(F)cc1`, the outcome was inactive.

Consider `COC(F)(F)C(F)(C(F)(F)F)C(F)(F)F`, for which the call was inactive.

For `Nc1ccc(N=Nc2ccccc2)c(N)n1`, the compound was called inactive.

Take `Cc1ccc2c(c1)C(=O)c1ccccc1C2=O`: the compound was called inactive.

`CC(C)(C)c1n[nH]c(=O)n(N)c1=O`: the result was inactive.

Turning to `COc1ccc2nc(N)sc2c1`, the outcome was inactive.

With `COC(=O)c1c(C)cc(O)c(C)c1O`, the outcome was inactive.

With `CC1(C)O[C@@H]2C[C@H]3[C@@H]4C[C@H](F)C5=CC(=O)C=C[C@]5(C)[C@@]4(F)[C@@H](O)C[C@]3(C)[C@]2(C(=O)CO)O1`, the compound was called inactive.
